Screens (PubChem BioAssay)
Rows were chosen to be rich in hits. Some 9.4% of all compounds tested hit in one or more screens of this group.
SARS PLpro yeast: inhibitors of SARS-CoV papain-like protease in yeast | S. cerevisiae expressing SARS-CoV PLpro, growth rescue | Potency, µM (highest dose often 32.9 µM), hits mostly activators | 330,000 tested, 0.19% active; calls by dose curve; also: nearly all actives have a fitted effect of over 55% in size
Pf growth 48h: P. falciparum growth inhibition at 48 hours (one generation); P. falciparum luciferase growth in erythrocytes, 48 h; Potency, µM (top dose mostly 28.7 µM), most hits filed as inhibitors; 310,000 tested, 5.9% active; AID 504832
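Read-out is firefly luciferase luminescence from an integrated reporter in P. falciparum, so falling signal marks reduced parasite growth. Infected erythrocytes were at 2% hematocrit and 0.1% parasitemia (final) in Albumax-supplemented RPMI 1640.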
AMA1 RON2 block: disrupts binding of P. falciparum AMA1 to RON2. 360,000 tested, 0.2% active. Potency, µM (top dose mostly 58.2 µM), usual class: inhibitors. AlphaScreen AMA1-biotinylated RON2 peptide binding; also: nearly all actives have a fitted effect of over 45% in size
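AMA1 (3D7) with his tag at 25 nM final met compounds first, then biotinylated RON2 peptide at 25 nM; detection used donor plus acceptor beads, 10 µg/mL apiece, read by AlphaScreen after 30 min at room temperature.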
Pf growth 96h: P. falciparum growth inhibition at 96 hours; 320,000 tested, 6.9% active; AID 504834; Potency, µM (titrated, usually from 28.7 µM), most hits filed as inhibitors; P. falciparum luciferase reporter growth, 96 h
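Parasite growth measured via integrated firefly luciferase reporter in P. falciparum. Infected erythrocytes at 2% hematocrit, 0.05% parasitemia final were treated 96 hours at 37 C under 5% CO2, and luminescence was read.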
Hits are given with their value; [ ] = remark or other dose. Unless noted, calls follow the shape of the dose curve; as a rule, active = well fitted curve in the direction sought with a large enough effect; inconclusive = small, poorly fitted or top-dose-only effect, or another doubt; inactive = no such curve, though single readings can be large; an effect the other way counts as inactive or inconclusive.

`COC(=O)C1CN(C(=O)COc2ccc(Cl)cc2C)c2ccccc2O1` (stereo unspecified) gave SARS PLpro yeast inactive, Pf growth 48h 15µM, AMA1 RON2 block inactive and Pf growth 96h inconclusive.
Cc1cccc(C)c1NC(=O)c1cccc2c1C(=O)N(C1CCCCC1)C2 was read as SARS PLpro yeast inactive, Pf growth 48h 10µM, AMA1 RON2 block inactive and Pf growth 96h 12µM.
Screening Cc1cccc(CN2CCCC(C(=O)Nc3ccc(-c4cscn4)cc3)C2)c1 (stereo unspecified) returned SARS PLpro yeast inactive, Pf growth 48h inconclusive, AMA1 RON2 block inactive and Pf growth 96h 9.3µM.
Screening CC(=O)/C(=N/Nc1ccccc1)Sc1nnc(CCc2ccccc2)n1-c1ccccc1 returned SARS PLpro yeast inactive, Pf growth 48h inactive, AMA1 RON2 block inactive and Pf growth 96h inactive.
Screening O=C(NCCNC(=O)c1cnccn1)c1ccc(Cl)c(Cl)c1 returned SARS PLpro yeast inactive, Pf growth 48h inactive, AMA1 RON2 block inactive and Pf growth 96h inactive.
For COc1cnc(-c2ccccn2)nc1N(C)c1ccccc1 the results were SARS PLpro yeast inactive, Pf growth 48h 0.93µM, AMA1 RON2 block inactive and Pf growth 96h 0.93µM.
`COc1ccc(CCNC(C(=O)Nc2cc(C)cc(C)c2)c2ccccc2)cc1` (stereo unspecified) gave SARS PLpro yeast inactive, Pf growth 48h inconclusive, AMA1 RON2 block inactive and Pf growth 96h inconclusive.
`CCc1ccccc1NC(=S)NC1CC2CCCC(C1)N2Cc1cccs1` (stereo unspecified) gave SARS PLpro yeast inactive, Pf growth 48h 8.3µM, AMA1 RON2 block inactive and Pf growth 96h 1.5µM.
For COc1ccc(N(C(=O)c2ccco2)S(=O)(=O)c2cc(Cl)c(Cl)cc2Cl)cc1 the results were SARS PLpro yeast inactive, AMA1 RON2 block inactive and Pf growth 96h inactive.
Screening CC(=O)c1cccc(CN2CCCC(C(=O)Nc3ccc(-c4ccco4)cc3)C2)c1 (stereo unspecified) returned SARS PLpro yeast inactive, Pf growth 48h 10µM, AMA1 RON2 block inactive and Pf growth 96h inactive.
For O=C(CCC(=O)c1ccc(Cl)s1)Nc1ncccc1O the results were SARS PLpro yeast inactive, Pf growth 48h inactive, AMA1 RON2 block inactive and Pf growth 96h inactive.
Screening CCCCCCCNC(=O)C1(CC2CC(c3ccccc3)=NO2)CCN(C(=O)OC(C)(C)C)CC1 (stereo unspecified) returned SARS PLpro yeast inactive, Pf growth 48h 2.94µM, AMA1 RON2 block inactive and Pf growth 96h 6.57µM.
Screening CC(NCc1ccccc1Cl)C(O)c1ccccc1 (stereo unspecified) returned SARS PLpro yeast inactive, Pf growth 48h 9.3µM, AMA1 RON2 block inactive and Pf growth 96h 7.4µM.
Screening O=C(c1nc2ccccn2c1CNCCCn1ncc2ccccc21)N1CCOCC1 returned SARS PLpro yeast inactive, Pf growth 48h inactive, AMA1 RON2 block inactive and Pf growth 96h inconclusive.
O=C(O)c1cccc(NC(=S)NC(=O)c2cncc(Br)c2)c1 was read as AMA1 RON2 block inactive.
Screening Cn1ccc2c(N3CCOCC3)cc3c(c21)C1CCC3O1 (stereo unspecified) returned AMA1 RON2 block inactive.
`O=C(/C=C/c1ccccc1Cl)NCCc1ccccc1` gave SARS PLpro yeast inactive, Pf growth 48h inconclusive, AMA1 RON2 block inactive and Pf growth 96h 12µM.
CCOCC(=O)Nc1cc(C(=O)NCCC(C)C)ccc1Cl was read as SARS PLpro yeast inactive, Pf growth 48h inactive and Pf growth 96h inactive.
NC(=O)N/N=C\c1cc(Br)ccc1O was read as SARS PLpro yeast inactive, Pf growth 48h inactive, AMA1 RON2 block inactive and Pf growth 96h inactive.
For COC(=O)CCC(=O)Nc1cc(OC)c(OC)cc1Cc1nccc2cc(OC)c(OC)cc12 the results were SARS PLpro yeast inactive, Pf growth 48h inactive, AMA1 RON2 block inactive and Pf growth 96h inactive.
For Cc1cc(NC(=O)c2cccs2)ncc1NC(=O)C(C)C the results were SARS PLpro yeast inactive, Pf growth 48h inactive, AMA1 RON2 block inactive and Pf growth 96h 2.33µM.
CCn1cc(CN2CCc3c([nH]c4ccccc34)C2c2ccc(F)c(OC)c2)c(C)n1 (stereo unspecified) was read as SARS PLpro yeast inactive, Pf growth 48h 12µM, AMA1 RON2 block inactive and Pf growth 96h inconclusive.
O=c1[nH]c(=O)n(Cc2ccccc2)c2nc(-c3ccc(Oc4ccc(F)cc4)c([N+](=O)[O-])c3)n(CCO)c12 was read as SARS PLpro yeast inactive, Pf growth 48h 13µM, AMA1 RON2 block inactive and Pf growth 96h inconclusive.
`N#CCC(CNc1ncc(C(F)(F)F)cc1Cl)OC(=O)c1c(F)cccc1F` (stereo unspecified) gave AMA1 RON2 block inactive.
Screening Oc1ccc(C(=S)N2CCN(Cc3ccccc3)CC2)cc1 returned SARS PLpro yeast inactive, Pf growth 48h inactive, AMA1 RON2 block inactive and Pf growth 96h inactive.
Screening CCOC(=O)c1ccc(C(=O)OCC)c(NC(=S)Nc2ccc([N+](=O)[O-])cc2OC)c1 returned SARS PLpro yeast inactive, Pf growth 48h inactive, AMA1 RON2 block inactive[11.6 µM] and Pf growth 96h 2.9µM.
For CCN(CC)CCCN(Cc1cc2cc(OC)ccc2[nH]c1=O)C(=O)Nc1ccccc1 the results were SARS PLpro yeast inactive, Pf growth 48h 9.3µM, AMA1 RON2 block inactive and Pf growth 96h inconclusive.
For Cc1ccc(Nc2cc(C)nc3ncnn23)c(C)c1 the results were SARS PLpro yeast inactive, Pf growth 48h inactive, AMA1 RON2 block inactive and Pf growth 96h 1.5µM.
Screening CCOc1cc(C2C(C#N)=C(N)Oc3n[nH]c(-c4ccncc4)c32)cc([N+](=O)[O-])c1O (stereo unspecified) returned SARS PLpro yeast inactive, Pf growth 48h inactive, AMA1 RON2 block inactive and Pf growth 96h inactive.
COC(=O)C1C(=O)C2=C(CC1C)NC(C)=C(C(=O)OC1CCCC1)C2c1ccc(N(C)C)cc1 (stereo unspecified) was read as SARS PLpro yeast inactive, Pf growth 48h 5.2µM, AMA1 RON2 block inactive and Pf growth 96h inactive.
Screening CCn1c(SCc2ccc(F)cc2)nnc1-c1nn(-c2ccccc2)ccc1=O returned SARS PLpro yeast inactive, Pf growth 48h inconclusive, AMA1 RON2 block inactive and Pf growth 96h 5.2µM.
Screening CN(C)c1ccc(CNC(=O)C2Cc3c(-c4ccccc4Oc4ccccc4)ccnc3O2)cc1 (stereo unspecified) returned AMA1 RON2 block 10µM.
For COC(=O)c1c(NC(=O)C2=COCCO2)sc(C)c1C the results were SARS PLpro yeast inactive, Pf growth 48h inactive, AMA1 RON2 block inactive and Pf growth 96h inactive.
Screening O=C(c1cc(-c2cccs2)on1)N1CCN(C(c2ccccc2)c2ccccc2)CC1 returned SARS PLpro yeast inactive, Pf growth 48h 6.57µM, AMA1 RON2 block inactive and Pf growth 96h inactive.
For OCCC1CN(Cc2cccn2-c2cccnc2)CCN1CCc1ccccc1 (stereo unspecified) the results were SARS PLpro yeast inactive, Pf growth 48h inactive, AMA1 RON2 block inactive and Pf growth 96h inconclusive.
For CCn1c(COc2ccc(OC)cc2)nc2ccccc21 the results were SARS PLpro yeast inactive, Pf growth 48h inactive, AMA1 RON2 block inactive and Pf growth 96h 4.7µM.
CCC(C)(C)NC(=O)C(c1ccc(O)cc1)N(CCOC)C(=O)CCC(=O)Nc1nccs1 (stereo unspecified) was read as SARS PLpro yeast inactive, Pf growth 48h 2.94µM, AMA1 RON2 block inactive and Pf growth 96h inactive.
`Cc1ccc(C)c(N2CCN(S(=O)(=O)c3ccc4c(c3)NC(=O)CS4)CC2)c1` gave SARS PLpro yeast inactive, Pf growth 48h inactive, AMA1 RON2 block inactive and Pf growth 96h 7.38µM.
`CCc1nn2cc(-c3ccccc3)nc2s1` gave SARS PLpro yeast inactive, Pf growth 48h inactive and AMA1 RON2 block inconclusive.
CCc1ccc(C2C(C#N)=C(N)C(C#N)(C#N)C3=CCC(C(C)(C)C)CC32)cc1 (stereo unspecified) was read as SARS PLpro yeast inactive, Pf growth 48h 13.1µM, AMA1 RON2 block inactive and Pf growth 96h 13.1µM.
